# Rpn11 inh: Rpn11 (human) deubiquitinase inhibition. O00487. human 26S proteasome, Ub4-pepOG fluorescence polarization; 20S core pre-blocked with epoxomicin. inhibition, % at 20 µM. 360,000 tested, 0.59% active. AID 588493;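 active = inhibition at 20 µM, scaled to each plate's controls, above about 33%, limit read from the data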
# Rin1 Abl inh: human Rin1-Abl interaction inhibition | AID 588664 | P00519+Q13671 | TR-FRET Rin1/Abl binding, biochemical | 360,000 tested, 0.4% active | inhibition, % at 7.35 µM; in the data active = inhibition above about 5%, passing the limit was not always enough
# Target sequence (P00519 whole entry, looked up): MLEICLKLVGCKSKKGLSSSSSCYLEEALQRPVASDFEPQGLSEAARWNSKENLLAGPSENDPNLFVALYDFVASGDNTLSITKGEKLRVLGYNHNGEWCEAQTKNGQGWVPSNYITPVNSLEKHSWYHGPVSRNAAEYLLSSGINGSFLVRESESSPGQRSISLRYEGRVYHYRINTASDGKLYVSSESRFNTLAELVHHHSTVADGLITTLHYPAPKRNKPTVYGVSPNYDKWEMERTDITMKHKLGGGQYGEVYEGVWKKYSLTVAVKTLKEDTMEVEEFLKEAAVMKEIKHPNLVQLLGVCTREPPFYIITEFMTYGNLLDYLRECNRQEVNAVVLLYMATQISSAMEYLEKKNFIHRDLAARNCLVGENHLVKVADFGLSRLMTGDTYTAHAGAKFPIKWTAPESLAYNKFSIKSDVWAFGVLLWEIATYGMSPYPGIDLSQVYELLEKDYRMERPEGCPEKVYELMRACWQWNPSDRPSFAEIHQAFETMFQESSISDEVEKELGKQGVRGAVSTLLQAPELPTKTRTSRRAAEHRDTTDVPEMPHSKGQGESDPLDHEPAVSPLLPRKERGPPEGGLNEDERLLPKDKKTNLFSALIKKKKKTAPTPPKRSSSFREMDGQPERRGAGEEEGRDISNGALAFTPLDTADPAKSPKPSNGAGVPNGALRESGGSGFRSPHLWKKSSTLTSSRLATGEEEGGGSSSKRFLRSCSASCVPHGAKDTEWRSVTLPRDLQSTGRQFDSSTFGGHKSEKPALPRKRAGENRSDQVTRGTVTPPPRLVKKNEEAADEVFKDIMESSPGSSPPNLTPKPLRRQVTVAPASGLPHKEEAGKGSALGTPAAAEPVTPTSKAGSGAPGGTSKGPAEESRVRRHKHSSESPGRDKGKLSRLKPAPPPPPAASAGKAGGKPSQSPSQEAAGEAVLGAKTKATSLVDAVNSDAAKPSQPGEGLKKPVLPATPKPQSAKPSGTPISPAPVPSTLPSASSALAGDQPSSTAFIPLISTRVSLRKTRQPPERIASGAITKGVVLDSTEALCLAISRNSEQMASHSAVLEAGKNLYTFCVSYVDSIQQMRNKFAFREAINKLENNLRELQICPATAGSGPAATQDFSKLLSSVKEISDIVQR
# Target sequence (Q13671 whole entry, looked up): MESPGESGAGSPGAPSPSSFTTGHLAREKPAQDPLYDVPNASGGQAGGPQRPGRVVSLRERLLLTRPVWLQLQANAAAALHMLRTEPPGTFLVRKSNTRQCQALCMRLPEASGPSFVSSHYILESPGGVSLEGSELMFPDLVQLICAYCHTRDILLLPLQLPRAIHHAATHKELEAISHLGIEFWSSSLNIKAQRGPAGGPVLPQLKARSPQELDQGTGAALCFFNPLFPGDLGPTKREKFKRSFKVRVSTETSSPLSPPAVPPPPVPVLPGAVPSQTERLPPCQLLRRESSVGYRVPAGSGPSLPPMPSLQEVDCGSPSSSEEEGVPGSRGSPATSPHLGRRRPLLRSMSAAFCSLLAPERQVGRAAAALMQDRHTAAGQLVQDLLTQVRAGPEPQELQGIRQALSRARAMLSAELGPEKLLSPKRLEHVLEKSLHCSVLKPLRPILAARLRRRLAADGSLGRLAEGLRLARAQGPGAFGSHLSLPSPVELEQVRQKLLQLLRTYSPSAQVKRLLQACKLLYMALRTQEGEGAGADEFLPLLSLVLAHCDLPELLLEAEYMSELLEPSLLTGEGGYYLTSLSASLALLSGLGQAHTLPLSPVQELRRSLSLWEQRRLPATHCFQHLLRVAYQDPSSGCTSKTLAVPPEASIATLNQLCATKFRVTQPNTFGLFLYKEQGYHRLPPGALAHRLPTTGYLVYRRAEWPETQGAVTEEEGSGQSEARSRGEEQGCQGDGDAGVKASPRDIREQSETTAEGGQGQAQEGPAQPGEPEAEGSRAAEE
# TPT1 inh: C. albicans TPT1 enzyme inhibition; recombinant caTPT1, FP RNA substrate dephosphorylation; 300,000 tested, 0.81% active; inhibition, % at 5 µM;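 active = inhibition above the mean of all tested compounds plus 3 SD, set per screening campaign, cut at about 24% in these data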;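 note: plate controls were DMSO alone for no effect and ferristatin control at 100 nM for full effect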
# Calb FLC: C. albicans growth modulation with fluconazole | 300,000 tested, 0.57% active | growth inhibition, % (no concentration beside the values) | AID 1979 | C. albicans CaCi-2 (fluconazole-resistant clinical isolate) + fluconazole, Alamar Blue growth, 48 h;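 active = growth inhibition above about 58% in most replicates, limit read from the data, passing the limit was not always enough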;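 note: all wells also contain fluconazole at 8 µg/ml as a sub-toxic cotreatment; 0% = median of DMSO wells and 100% = median of geldanamycin control wells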
# IDE cell inh: inhibitors of human insulin-degrading enzyme in cells. P14735. HEK cells, FAbetaB cleavage, fluorescence polarization. inhibition, % at 5.59 µM. 320,000 tested, 0.41% active. AID 434962;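 active = percent inhibition above the average of all tested compounds plus 3 SD, set per screening campaign, cut at about 16% in these data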;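 note: IDE supplied by intact live HEK cells; FP after avidin binding of uncleaved biotin substrate so inhibition keeps polarization high; 0% = DMSO wells and 100% = 60 µM reference IDE inhibitor Ii1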
# IDE act: IDE (human) activation, cell-based | P14735 | HEK cells, FAbeta-B cleavage, fluorescence polarization; 0% vehicle, 100% cell-free pure enzyme wells | activation, % at 5.96 µM | 340,000 tested, 0.073% active | AID 493087;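 active = activation above the mean of all tested compounds plus 3 SD, set per screening campaign, cut at about 17% in these data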
# Rpn11 confirm: Rpn11 inhibition confirmation, single concentration; shares compounds with Rpn11 inh; purified human 26S proteasome, Ub4-pepOG fluorescence polarization; proteasome pretreated with epoxomicin; inhibition, % at 20 µM; 1,900 tested, 29% active; AID 602318
# MMP-2 counter: blocks human MMP-2, flagging nonselective RPN11 hits | recombinant MMP-2, FRET peptide cleavage fluorescence | shares compounds with Rpn11 inh | 1,900 tested, 4% active | inhibition, % at 20 µM;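 note: human MMP-2 activated beforehand with APMA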
# Thrombin inh: blocks bovine thrombin, flagging nonselective RPN11 hits. inhibition, % at 20 µM. shares compounds with Rpn11 inh. 1,900 tested, 13% active. AID 602333. bovine thrombin cleavage of Ub4-pepOG, fluorescence polarization;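 active = mean inhibition at least 40% at 20 µM, or signal 3 deviations below plate average, so some actives read negative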;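 note: plate controls were thrombin with DMSO for no effect and buffer wells lacking thrombin for full effect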
# Rin1-Abl confirm: confirmation of inhibitors of human Rin1-Abl interaction; TR-FRET Rin1-Abl binding, purified proteins; inhibition, % at 7.35 µM; shares compounds with Rin1 Abl inh; 1,300 tested, 49% active; in the data active = inhibition above about 6.5%
# GFP quench: counter-screen for Rin1-Abl inhibitors: GFP fluorescence quenchers; shares compounds with Rin1 Abl inh; inhibitors/quenchers counterscreen; inhibition, % at 6.75 µM; 1,300 tested, 8.5% active; in the data active = inhibition above about 6.5%;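 note: ABL1-eGFP fusion protein alone without its partner RIN1-SBP; 0% = protein with vehicle and 100% = wells lacking protein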
# GFP quench DR: GFP fluorescence interference dose response; 230 tested, under 10 active; shares compounds with Rin1 Abl inh; GFP fluorescence interference/quenching counterscreen; IC50, µM; AID 602182; call rule not given here;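 note: ABL1-eGFP fusion protein alone without its RIN1 binding partner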
# An asterisk follows results filed as active; · = not tested or not shown. Rows were chosen to be rich in hits. Some 2.3% of all compounds tested hit in one or more screens of this group. Cut-off read from the data, not from the text of the source, unless noted: active = inhibition above about 40%; inactive = the rest.
SMILES,Rpn11 inh,Rin1 Abl inh,TPT1 inh,Calb FLC,IDE cell inh,IDE act,Rpn11 confirm,MMP-2 counter,Thrombin inh,others
Cc1cccc(CN2CCN(CC(=O)N3CCC4(CC3)OCCO4)C2=O)c1,80.8*,7.2,-7.6,4.5,3.8,6.7,-17.9,-3.1,-13.6,
CCCCCSc1cc(OC)c(CCNC)cc1OC,138.3*,-1.4,-1.7,9.1,-5.3,4.2,12.7,-21.0,2.0,
C[C@]12CC[C@@H](O)C[C@H]1CC[C@@H]1[C@@H]2CC[C@]2(C)C(=O)CC[C@@H]12,-6.2,1.8,-0.8,-3.6,1.9,7.4,·,·,·,
CCCOP(=O)(OCCC)C(NC(=O)c1cc(OC)c(OC)c(OC)c1)c1ccccc1 (stereo not given),139.6*,3.9,-2.5,34.3,9.4,4.3,2.1,-26.4,-1.6,
Cc1ccccc1NC(=NCCCN1CC1)Nc1ccccc1C,92.3*,-1.1,·,·,·,5.2,98.9*,-127.7,52.5*,
O=C(N/N=C/c1c(O)n(CCc2ccc(F)cc2)c(=O)[nH]c1=O)c1ccccc1,38.6*,0.8,6.8,-15.5,-3.5,·,18.2,-29.8,-16.5,
CC(=O)Nc1ccc2c(c1)CC1(C(=O)N(C)C(=O)N(C)C1=O)C1CCCN21 (stereo not given),3.5,-5.0,0.8,2.7,0.7,2.9,·,·,·,
COc1ccc(N2C(=O)NC(=O)/C(=C\c3cn(CC(=O)N4CCOCC4)c4ccccc34)C2=O)c(OC)c1,10.1,-3.1,11.9,-1.8,-0.2,-3.0,·,·,·,
COC(=O)C12OCC34C(CC5C(C)=C(O)C(=O)CC5(C)C3C(O)C1O)OC(=O)C(OC(=O)/C=C(\C)C(C)C)C24 (stereo not given),-2.7,3.0,·,·,·,-1.0,·,·,·,
Cn1c(O)c(C(c2ccccn2)c2c(O)n(C)c(=S)n(C)c2=O)c(=O)n(C)c1=S,0.4,-1.0,4.9,-2.8,-3.0,2.7,·,·,·,
CCCCCCCSc1cc(OC)c(CCNC)cc1OC,-3.4,-1.5,0.8,-3.6,-4.2,3.9,·,·,·,
CCOCCCN=Cc1c(O)n(Cc2ccccc2)c(=O)[nH]c1=O,-4.7,1.9,1.9,4.0,2.5,5.3,·,·,·,
O=C1NC(=S)N(c2ccc(F)cc2)C(=O)/C1=C/c1ccccc1O,-4.0,6.9,-1.7,-0.2,-0.8,1.0,·,·,·,
CCN1CCC2(CC1)NC(=O)c1ccccc1O2,-3.9,2.6,-1.3,-4.6,1.7,-0.8,·,·,·,
NCCc1cc(O)c(O)cc1O,-14.9,38.8*,·,·,·,2.4,·,·,·,Rin1-Abl confirm=40.5*;GFP quench=8.7*
COc1ccc(Cn2c(O)c(C=NCCCn3ccnc3)c(=O)[nH]c2=O)cc1,1.8,0.3,3.4,2.3,-1.0,-2.7,·,·,·,
CC(C)C(O)(C(=O)OCC1=CCN2CCC(O)C12)C(C)O (stereo not given),6.0,1.2,·,·,·,·,·,·,·,
O=C1NC(=O)N(Cc2ccc(F)cc2)C(=O)/C1=C\c1ccc([N+](=O)[O-])s1,35.0,3.1,22.9,5.4,12.4,-20.9,·,·,·,
NC(Cc1cc(O)c(O)cc1O)C(=O)O (stereo not given),·,·,30.5*,·,-5.2,·,·,·,·,
O=C(CCc1ccccc1)N1Cc2cc(-c3cccc(F)c3)ccc2-n2nncc2C1,8.6,1.5,·,·,·,·,·,·,·,
C=Cc1ccc(Cn2c(C(=O)O)c(C=O)c3ccccc32)cc1,37.8*,0.7,8.2,0.6,4.2,-3.7,154.8*,-2.2,60.4*,
COC(=O)C1=C(c2ccc(S(C)(=O)=O)cc2)C[C@@H]2CC[C@H]1N2C(=O)NCC1CC1,-6.6,0.8,1.6,-4.6,4.7,-1.5,·,·,·,
COc1ccc(-n2nnnc2C(CCSC)N2CCC(n3c(=O)[nH]c4ccccc43)CC2)cc1 (stereo not given),4.7,12.6*,·,·,·,·,·,·,·,Rin1-Abl confirm=8.2*;GFP quench=-1.4
O=C1NC(=O)N(c2ccc(Cl)cc2)C(=O)/C1=C/c1coc2ccc(O)cc2c1=O,53.6*,-2.7,10.9,-0.2,8.2,-0.5,-19.0,5.6,-11.2,
Cc1cc(/C=C2/C(=O)NC(=O)N(c3ccc(Br)cc3)C2=O)c(C)n1C,51.6*,-1.8,12.5,1.2,-12.5,0.1,6.3,4.6,-57.3,
SMILES,Rpn11 inh,Rin1 Abl inh,TPT1 inh,Calb FLC,IDE cell inh,IDE act,Rpn11 confirm,MMP-2 counter,Thrombin inh,others
Cc1ncc(CN2CCCC(C(=O)c3ccc(C(C)(C)C)cc3)C2)s1 (stereo not given),1.2,4.3,-2.0,0.7,-1.2,-2.8,·,·,·,
COc1ccc(-c2ccc3c(c2)CN(C(=O)CCc2ccccc2)Cc2cnnn2-3)cc1,-3.2,2.0,·,·,·,·,·,·,·,
O=c1c2ccccc2nc(/C=C/c2ccc(O)cc2)n1-c1cccc(O)c1,9.5,2.8,13.6,-15.9,83.4*,-147.7,·,·,·,
Cc1ccc(N2C(=O)/C(=C/N3CCN(C(=O)c4ccco4)CC3)C(=O)NC2=S)cc1C,88.3*,0.8,17.2,8.6,4.4,6.3,10.5,7.3,-0.9,
CCOP(=O)(OCC)/C(C#N)=C/c1ccoc1,53.8*,-1.1,·,-5.2,·,1.4,0.2,-60.1,-9.4,
COc1ccc(CCn2c(O)c(C=Nc3ccccc3F)c(=O)[nH]c2=O)cc1OC,34.8*,-1.2,17.1,-4.4,-1.9,4.3,-2.0,-31.1,0.9,
O=C(NN=Cc1ccc(N(CCCl)CCCl)cc1)C(=O)c1c[nH]c2ccccc12,51.7*,2.9,·,·,·,5.5,57.2*,13.7,34.3,
CC[n+]1c(/C=C/N(C)c2ccccc2)sc2ccc(Cl)cc21,-1.8,-3.9,2.0,105.7*,1.2,-0.3,·,·,·,
Cc1[nH]c2ccccc2c1CN1CCCCC1,3.3,1.9,·,·,·,2.7,·,·,·,
Cc1c2cnn(CC(=O)N3CCC4(CC3)OCCO4)c(=O)c2c(C)n1Cc1cccc(Cl)c1,-8.4,-2.3,0.3,-30.0,-1.4,-1.8,·,·,·,
O=[N+]([O-])c1ccc(NCCCN2CCOCC2)nc1,-1.8,-0.8,-2.9,23.1,3.4,7.5,·,·,·,
O=c1[nH]c2ccccc2n1C1CCN(C(c2ccnc3ccccc23)c2nnnn2-c2ccc3c(c2)OCCO3)CC1 (stereo not given),13.3,44.8*,·,·,·,·,·,·,·,Rin1-Abl confirm=32.2*;GFP quench=-0.4;GFP quench DR=>67.5

# Screening results from PubChem.
